# High-throughput results as filed in PubChem.
# The full list was thinned out, with hits kept by preference.
# Tg IFNy HTS: T. gondii growth inhibition with IFN-gamma, primary screen, cell-based. Toxoplasma gondii growth in IFN-gamma-treated host cells; stronger effect = lower value. activity change, negative = inhibition, % (no concentration beside the values). actives 3.8% (n = 69,000). AID 1259416, 2018; in the data active = activity change below about -70%, passing the limit was not always enough;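 note: host cells are HeLa cells infected with Toxoplasma gondii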
# An asterisk follows results filed as active; i = inactive; ! = repeats disagree.
SMILES,Tg IFNy HTS
Cc1c(S(=O)(=O)C(C)C)c(N)n(Cc2ccc(Cl)cc2Cl)c1C,12
Cc1oc(C2CCN(C(=O)Nc3cc(F)cc(F)c3)CC2)nc1C(=O)N1CCCC1,-28
CC1c2ncc(CNC(=O)C3CC3)n2CCN1Cc1ccccn1 (configuration not stated),11
O=C(NCc1nc(Cc2cccs2)no1)c1cccc2ccnn12,-53
Cc1oc(-c2ccc(NC(=O)/C=C/c3ccccc3)cc2)nc1Cn1cccn1,-87*
O=C(c1ccc(-n2ncc3c(Cl)cccc32)o1)N1CCOCC1,55
COc1cncc(-c2cc(Cl)ccc2OC)c1,-11
COc1ccc(NC(=O)Cn2ncc3c(N4CCCCCC4)ncnc32)cc1,29
COCC1c2nnn(C)c2CCN1C(=O)Cc1cccs1 (configuration not stated),i
COc1ccc(CNC2=NCCNC23CCN(S(=O)(=O)c2ccc4c(c2)CCCC4)CC3)cc1,-8
Cn1cc(CCNC(=O)c2cn[nH]c2-c2ccccc2)c2cc(Cl)ccc21,16
O=C(/C=C\n1cnc(-c2cc(C(F)(F)F)cc(C(F)(F)F)c2)n1)N1CC(F)(F)C1,-80*
Cc1ccc(S(=O)(=O)c2nc(/C=C3/N(C)c4ccccc4C3(C)C)sc2Cl)cc1,7
Cc1cc(NC(=O)CSc2nnc(COc3ccc(Cl)cc3)n2C)no1,-9
c1ccc(-n2cccc2CN(Cc2cccnc2)Cc2ccc3c(c2)OCO3)nc1,-32
CCCSCCCNC(=O)c1nc(Nc2ccccc2)c2ccccc2n1,-64
CCOC(=O)CSc1nc(NCc2ccc(Cl)cc2)c2ccccc2n1,-34
Cc1oc(-c2ccccc2Cl)cc1C(=O)N1CCNC(=O)CC1,-31
CC[C@H]1CN2CCc3cc(OC)c(OC)cc3C2C[C@@H]1CC1NCCc2cc(OC)c(OC)cc21 (some centres not stated),-79*
Cc1cc(CNC(=O)c2cc3ccccc3s2)c2ccccc2n1,12
Cc1ccc2[nH]cc(CCN3CC(C(=O)NC4CCCCCCC4)CC3=O)c2c1 (configuration not stated),136
CC1=NCCN1S(=O)(=O)c1c(C(C)C)cc(C(C)C)cc1C(C)C,16
Cc1cnc(N2CCC3(CCN(CC4CC4)C3=O)CC2)nc1,-48
O=C(Nc1ccc(F)cc1)c1cccnc1Oc1ccccc1,-31
CNC(=O)C1(c2ccncc2)CCCN1 (configuration not stated),12
SMILES,Tg IFNy HTS
N#CCCN(C(=S)Nc1ccc(Cl)cc1)C1CCCCC1,10
CCn1ncc2c1CN(S(=O)(=O)c1cn(C)cn1)CC2COC (configuration not stated),-4
Cc1nc(Cl)c(Cc2ccccc2)c(N2CCCC2)n1,22
Cc1ccc(C2=NC3(CCN(Cc4ccc(Cl)cc4)CC3)NC2=O)cc1C,-44
CN1c2ccsc2-c2nc(SCc3ccc(Cl)cc3)ncc2S1(=O)=O,-85*
C=CCN1CCC2(CCCN(C(=O)C3CCOC3)C2)C1=O (configuration not stated),-4
COCC1CN(S(=O)(=O)C2CC2)Cc2nccn2C1 (configuration not stated),195
Cc1ccc2[nH]c(-c3nc(CCN(C)C(=O)c4cccn4C)no3)cc2c1,48
Cc1ccc(-c2cc(O)c3c(c2)CN(C(=O)C(C)N2CCCC2=O)CCO3)cc1 (configuration not stated),0
FC(F)(F)c1cc2[nH]c(=S)[nH]c2cc1Cl,-93*
Cn1cc(/C=C/C(=O)N2CCCC(C(=O)c3ccc4c5c(cccc35)CC4)C2)cn1 (configuration not stated),-16
CC1CCCCN1CCN(C)Cc1ncc[nH]1 (configuration not stated),-4
CC(C)CCN1C2(CCN(C(=O)Cc3cccnc3)C2)c2ccccc2S1(=O)=O (configuration not stated),-8
C[C@H]1CCCCO[C@H](CN(C)Cc2ccncc2)[C@@H](C)CN([C@@H](C)CO)C(=O)c2cc(NS(=O)(=O)c3ccc(Cl)cc3)ccc2O1,-47
O=C(Cn1ncc2c(N3CCCC3)ncnc21)NCc1ccc(Br)cc1,61
COCC1(Cn2cnc(-c3ccccc3)c2-c2nccn2C)CC1,-3
CCN(CC)c1ncnc2c1cnn2CC(=O)NCc1cc(F)cc(F)c1,32
CC(c1n[nH]c(=O)n1Cc1cccs1)n1cccn1 (configuration not stated),4
Cc1noc(CN(C)Cc2nc(-c3cccc(Cl)c3)oc2C)n1,11
Cc1cc(CN2CCN(c3c(Br)cnc4nc(-c5ccc(N6CCN(C)CC6)cc5)[nH]c34)CC2)no1,-74*
CC1CCN(c2ncnc3c2cnn3CC(=O)Nc2cccc(C(F)(F)F)c2)CC1,-72*
O=C1NC(=Nc2ccc(Cl)cc2)SC1Cc1ccccc1 (configuration not stated),-92*
O/N=C/c1ccc(-c2ccc(O)c(F)c2)c(Cl)c1O,-87*
C[C@@H]1CN([C@@H](C)CO)S(=O)(=O)c2ccc(C#CC3(O)CCCC3)cc2O[C@@H]1CN(C)C(=O)Nc1cccc(F)c1,-104*
CC1=CC[C@@H]2CN(C(=O)c3ccc(Cn4cnnn4)cc3)C[C@@H]2C1,6
SMILES,Tg IFNy HTS
N#Cc1ccc(N2CCC3(CC2)CC(c2cccnc2)CO3)cc1 (configuration not stated),-67
O=C(Cc1ccc(F)cc1)N1Cc2ccccc2OCC1Cn1ccnc1 (configuration not stated),72
CC(C)C(=O)NCc1cc(=O)n2c(n1)CN(Cc1ccoc1)CCC2,-2
CC[C@H](C)[C@H]1O[C@]2(CC[C@@H]1C)C[C@@H]1C[C@@H](C/C=C(\C)[C@@H](O[C@H]3C[C@H](OC)[C@@H](O[C@H]4C[C@H](OC)[C@@H](O)[C@H](C)O4)[C@H](C)O3)[C@@H](C)/C=C/C=C3\CO[C@@H]4[C@H](O)C(C)=C[C@@H](C(=O)O1)[C@]34O)O2,-87*!
CC(C)(C)c1cc(-c2cc(C(C)(C)C)c(O)c(C(C)(C)C)c2)cc(C(C)(C)C)c1O,14
Cc1ccc(S(=O)(=O)Nc2ccc3c(c2)C(=O)N([C@H](C)CO)C[C@@H](C)[C@@H](CN(C)Cc2ccc(C(F)(F)F)cc2)O3)cc1,8
Cc1ccc(S(=O)(=O)N2CCC3(CCC(C(=O)NCC4CC4)O3)C(C)C2)cc1 (configuration not stated),-5
COc1ccccc1NC(=O)Nc1ccc(-c2nc(-c3ccc(C)cc3)co2)cc1,-77*
CCC(=O)N1CCCC(c2cc(C(F)(F)F)c3c(=O)n(C)c(=O)n(C)c3n2)C1 (configuration not stated),-79*
CN1C(Cn2cccn2)CC2CN(C(=O)c3cccc(C#N)c3)CCC21 (configuration not stated),-4
CNC(=O)[C@H]1CC2CN(Cc3ccc4c(c3)OCO4)CC2N1C (some centres not stated),-48
CN(C)CC1CCC2(COCCN(C(=O)c3cscn3)C2)O1 (configuration not stated),-4
Cc1cc(C(=O)N2CCCN(c3ccncc3C)CC2)nc(C)n1,-6
CCn1cncc1C(=O)NC(C)COc1ccc(OC)cc1 (configuration not stated),16
CSc1nsc(SCC(=O)NCc2ccc3c(c2)OCO3)n1,4
COc1ccc2[nH]c(=O)c(CNc3ccc(-c4nc5ccc(C)cc5[nH]4)cc3)cc2c1,48
COc1cc(-c2cnc3ccccc3c2)cc2c1OCCN(Cc1cnc[nH]1)C2,28
Cc1c(CN(C)C(=O)c2cccc(C#CC(C)(C)O)c2)cnn1C,-1
COc1ccc(-c2[nH]c3ncccc3c2CN2CCC(O)(c3ccccc3C)CC2)cc1,-98*
COc1ccccc1CNc1nc2ccccc2n1C(C)C,-40
Cc1cn(C2CC(O)C(CO)O2)c(=O)[nH]c1=O (configuration not stated),-7
CN(Cc1ccoc1)c1ccc(-c2nccn2C)nn1,67
